# Only some compounds are listed: those with a hit (about 1.6% of all), similar ones and a draw of the others.
# KCNQ2 pot: potentiators of rat KCNQ2 potassium channel | AID 2239 | B-score at 10 µM | actives 0.54% (n = 310,000) | O88943 | CHO-K1 KCNQ2, FluxOR thallium flux fluorescence; hits give high values;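 active = fluorescence ratio B-score at least 3 SD of library B-scores, with initial fluorescence B-score within 3 of them, cut at about 5.3 in these data; same plate scores as AID 2156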;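 note: B-score of peak minus minimum over baseline fluorescence ratio after K+ and Tl+ stimulus; positive B-score means potentiation of KCNQ2 with more thallium influx and brighter signal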
# KCNQ2 inh: KCNQ2 (rat) channel inhibition; O88943; AID 2156; CHO-K1 KCNQ2, FluxOR thallium flux, 20 min; hits give low values; actives 1.1% (n = 310,000); B-score at 10 µM;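 active = fluorescence ratio B-score at most minus 3 library SDs, with starting brightness B-score within 2 library SDs, cut at about -5.5 in these data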
# KCNQ2 inh conf: confirmation of rat KCNQ2 potassium channel inhibitors. actives 57% (n = 1,000). KCNQ2-expressing cells, thallium flux, inhibition; hits give low values. AID 493025. activity change, negative = inhibition, % at 10 µM. shares compounds with KCNQ2 inh
# KCNQ1 spec: KCNQ2 inhibitor that also affects human KCNQ1 channel; shares compounds with KCNQ2 inh; KCNQ1-expressing cells, FluxOR thallium flux fluorescence; hits give low values; activity change, negative = inhibition, % at 10 µM; actives 15% (n = 1,000); AID 493026;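 active = activity change at least 3 SD of negative controls below their mean in both duplicate wells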;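 note: CHO cells stably transfected with KCNQ1 and depolarized by potassium stimulus; peak minus minimum fluorescence over baseline after thallium addition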
# Target sequence (P51787 whole entry, looked up): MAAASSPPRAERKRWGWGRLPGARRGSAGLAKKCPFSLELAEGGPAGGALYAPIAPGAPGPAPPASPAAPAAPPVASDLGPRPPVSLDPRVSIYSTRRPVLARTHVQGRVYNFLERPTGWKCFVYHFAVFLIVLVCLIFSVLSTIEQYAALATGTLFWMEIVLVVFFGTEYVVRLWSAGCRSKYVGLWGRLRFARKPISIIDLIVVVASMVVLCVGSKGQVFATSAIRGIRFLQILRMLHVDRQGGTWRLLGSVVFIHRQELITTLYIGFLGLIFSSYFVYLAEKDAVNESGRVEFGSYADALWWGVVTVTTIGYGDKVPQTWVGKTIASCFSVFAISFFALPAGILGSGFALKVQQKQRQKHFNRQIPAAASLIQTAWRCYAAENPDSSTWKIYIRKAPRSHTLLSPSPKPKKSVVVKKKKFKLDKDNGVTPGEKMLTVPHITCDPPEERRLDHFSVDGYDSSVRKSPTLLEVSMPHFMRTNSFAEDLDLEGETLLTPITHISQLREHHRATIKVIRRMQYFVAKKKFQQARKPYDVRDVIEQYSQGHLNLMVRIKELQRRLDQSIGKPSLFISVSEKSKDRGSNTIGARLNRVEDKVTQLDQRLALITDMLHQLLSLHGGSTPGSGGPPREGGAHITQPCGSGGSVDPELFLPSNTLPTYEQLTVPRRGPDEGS
# CHO parental ctr: activity in parental CHO cells lacking KCNQ2. shares compounds with KCNQ2 inh. thallium flux counter-screen; hits give low values. activity change, % at 10 µM. actives 14% (n = 1,000). AID 493029
# KCNQ2 inh confirm: blocks rat KCNQ2 current in automated patch clamp; shares compounds with KCNQ2 inh; KCNQ2-expressing cells; calls only at 10 µM; actives 49% (n = 550); AID 588531
# Numbers stand for hits; i = inactive; nt = no result shown; + = active, no number. Unless noted, the rule behind the calls is not given here.
SMILES,KCNQ2 pot,KCNQ2 inh,KCNQ2 inh conf,KCNQ1 spec,CHO parental ctr,others
COCCn1c(N)c(N(Cc2ccccc2)C(=O)CSCC(=O)Nc2ccc(OC)cc2)c(=O)[nH]c1=O,nt,i,nt,nt,nt,
Cc1ccc(-c2cc(C(=O)NCc3cnn(C)c3C)c3cc(Br)ccc3n2)cc1,i,-9.2,-34%,i,i,KCNQ2 inh confirm=+
C=CCn1c(=O)c(C(=O)Nc2ccccc2C(=O)OCC)c(O)c2ccccc21,nt,i,nt,nt,nt,
CSCCC(NC(=O)c1ccccc1Br)C(=O)N1CCCCCCC1 (centres undefined),i,-9.6,-29%,i,i,KCNQ2 inh confirm=+
COC(=O)c1cc(S(=O)(=O)N2CCCCC2)c[nH]1,nt,i,nt,nt,nt,
Cc1ccc(Nc2nc(N)nc(CN3CCN(c4ccccc4)CC3)n2)cc1Cl,nt,i,nt,nt,nt,
CCN(Cc1ccccc1)C(=O)CS(=O)(=O)c1ccccc1,i,i,nt,nt,nt,
Cc1csc(NC(=O)c2cc3c(s2)CCCCC3)n1,i,i,nt,nt,nt,
O=C(/C=C/c1ccccc1Br)c1ccc2c(c1)OCO2,i,-6.8,i,i,i,
COc1ccc(S(=O)(=O)N2CCC(C(=O)N[C@H](C(=O)N3CCCCCC3)C(C)C)CC2)cc1,nt,i,nt,nt,nt,
CS(=O)(=O)CCSc1ncccc1C(=O)NCc1cccs1,i,i,nt,nt,nt,
CC(=O)OC[C@H]1O[C@@H](n2ncc(=O)[nH]c2=O)[C@H](OC(C)=O)[C@@H]1OC(C)=O,i,i,nt,nt,nt,
Cc1cccc(N=N/C(=C\O)C(=O)c2cccs2)c1,nt,i,nt,nt,nt,
O=C(CSc1ncnc2c1oc1ccccc12)c1cccs1,i,i,nt,nt,nt,
CCC(C(=O)Nc1ccccc1N1CCCC1)c1ccccc1 (centres undefined),i,-7.2,-36%,i,i,KCNQ2 inh confirm=+
Cc1ccccc1C(=O)Nc1ccccc1NC(=O)c1ccccc1Br,nt,i,nt,nt,nt,
Cc1ccc(C(=O)C(c2ccccc2)N2Cc3ccccc3C2=N)cc1 (centres undefined),i,-8.6,-32%,i,i,KCNQ2 inh confirm=+
O=S(=O)(N/N=C/c1cccnc1)c1ccc(Cl)c(Cl)c1,nt,i,nt,nt,nt,
CC(C)=CCc1cc(-c2oc3cc(O)cc(O)c3c(=O)c2O)ccc1O,i,i,nt,nt,nt,
Cc1ccc(C(C[N+](=O)[O-])Sc2ccc(N)cc2)cc1 (centres undefined),i,-9.4,-30%,i,i,KCNQ2 inh confirm=i
CC1=CC(C#N)(C#N)C(C#N)(C#N)C(c2ccccc2)N1 (centres undefined),nt,i,nt,nt,nt,
CCCCN1CC(=O)N2[C@H](c3ccc(OC)cc3)[C@@H]3C(=O)N(CC)C(=O)[C@@H]3[C@]2(Cc2ccccc2)C1=O,i,i,nt,nt,nt,
Cn1c(=O)c(C(=O)NCCc2ccccc2)c(O)c2ccccc21,nt,i,nt,nt,nt,
Oc1ccc(Cl)cc1Nc1nc(NCC2CCCO2)c2ccccc2n1 (centres undefined),i,i,nt,nt,nt,
CCOC(=O)c1c(-c2cccs2)csc1NC(=O)C(C)(C)C,i,-7,-35%,-37%,-34%,KCNQ2 inh confirm=i
SMILES,KCNQ2 pot,KCNQ2 inh,KCNQ2 inh conf,KCNQ1 spec,CHO parental ctr,others
CCCCCc1c2c(cc(O)c1C(=O)O)OC(=O)c1c(cc(OC)cc1C(=O)CCCC)O2,i,-6.67,nt,nt,nt,
CCOc1ccc(OCC)c(NC(=O)C2CCN(S(=O)(=O)c3ccc4c(c3)CC(C)N4C(C)=O)CC2)c1 (centres undefined),nt,i,nt,nt,nt,
CCN(CC(=O)Nc1ccccc1C(F)(F)F)C(=O)c1cc(-c2ccccc2)nn1-c1ccccc1,i,-9.3,i,i,i,
COc1ccccc1-c1cc(C(F)(F)F)nc(N2CCCCC2)n1,i,-9.7,i,i,i,
CC(C)CN1C(=O)/C(=C/c2ccco2)NC1=S,i,i,nt,nt,nt,
CCCCN(c1ccccc1)S(=O)(=O)N(C)C,nt,i,nt,nt,nt,
Cc1ccnc(NC(=O)c2ccc(S(=O)(=O)N3CCCC3)cc2)c1,nt,i,nt,nt,nt,
Cc1noc(C)c1C(=O)N(CC(C)C)c1nc2ccccc2s1,i,i,nt,nt,nt,
Cc1ccc(S(=O)(=O)N(CC(=O)NCCC2=CCCCC2)Cc2ccccc2F)cc1,i,-7,i,i,i,
CCOC(=O)c1c(-c2ccc(-c3ccccc3)cc2)csc1NC(=O)CNCCN(C)C,i,-8.8,i,i,i,
O=C(/C=C/c1cccc(Cl)c1)N1CCC(Cc2ccccc2)CC1,i,-11,-35%,-41%,-34%,KCNQ2 inh confirm=+
c1ccc(C(NCCNC(c2ccccc2)c2ccccc2)c2ccccc2)cc1,i,-7.2,-28%,i,i,KCNQ2 inh confirm=i
Cc1cc(NC(=O)CCSc2ccc(Cl)cc2)no1,i,i,nt,nt,nt,
CC(C)c1ccc(CN2CCSCC2)cc1,nt,i,nt,nt,nt,
Cc1ccc(NC(=O)NC2=N/C(=C(/C#N)C(=O)N3CCCC3)c3ccccc32)cc1,i,-7,nt,nt,nt,
COc1cccc(C(=O)NCC(c2ccco2)N2CCc3ccccc3C2)c1 (centres undefined),nt,i,nt,nt,nt,
COc1ccc(-c2cc(C(=O)c3c(N)n(C)c(=O)n(C)c3=O)c3ccccc3n2)cc1OC,i,i,nt,nt,nt,
O=C(CNC(=O)CNC(=O)c1ccc(Cl)cc1Cl)NCc1cccc(Cl)c1,nt,i,nt,nt,nt,
COc1ccc(CNn2c(-c3cccs3)nc3ccccc3c2=O)cc1OC,i,-9.2,-40%,i,i,KCNQ2 inh confirm=+
Cc1ccccc1C(=NC(=O)c1ccccc1)c1ccccc1,i,-8.5,-28%,i,i,KCNQ2 inh confirm=+
Cc1ccc(-c2cc(C(=O)N3CCOCC3)c3ccccc3n2)cc1,nt,i,nt,nt,nt,
Cc1cccc(C(=O)N(c2ccccn2)C(C)c2ccco2)c1 (centres undefined),nt,i,nt,nt,nt,
COc1ccc(-c2nc3ccc(C)cn3c2NCc2ccc3c(c2)OCO3)cc1,i,i,nt,nt,nt,
O=C(Nc1ccc2nc3n(c(=O)c2c1)CCCCC3)C(=O)N1CCN(c2ccccc2F)CC1,i,i,nt,nt,nt,
O=C(CN(c1ccc(Cl)c(Cl)c1)S(=O)(=O)c1ccccc1)N1CCc2ccccc2C1,i,-9.4,-33%,i,i,KCNQ2 inh confirm=+
SMILES,KCNQ2 pot,KCNQ2 inh,KCNQ2 inh conf,KCNQ1 spec,CHO parental ctr,others
CC(=O)N(CCC(c1ccco1)C(C)C)Cc1ccc(Cl)cc1 (centres undefined),nt,i,nt,nt,nt,
CSC1=NC2(C[C@H]2c2ccccc2)C(=O)N1C (some centres undefined),i,i,nt,nt,nt,
CC(C)(C)NCC(O)Cn1cc(C=O)c2ccccc21 (centres undefined),i,i,nt,nt,nt,
Cc1ccc(C)c(N2CCN(C(=O)CCS(=O)(=O)c3ccc4c(c3)oc(=O)n4C)CC2)c1,i,i,nt,nt,nt,
O=C(NNC(=O)c1cc(-c2cccnc2)nc2ccccc12)Nc1ccc(Cl)cc1,i,-9.8,-27%,i,i,KCNQ2 inh confirm=i
O=C(O)CN1C(=O)c2ccc(Oc3ccc4c(c3)C(=O)N(CC(=O)O)C4=O)cc2C1=O,nt,i,nt,nt,nt,
O=C(NCCCCc1ccccc1)c1ccc(Br)cc1,i,i,nt,nt,nt,
COc1ccc(-c2noc(CCCOc3ccc(Cl)cc3Cl)n2)cc1,nt,i,nt,nt,nt,
Cc1ccc(-c2cc(C(=O)Nc3cc(C)on3)c3ccccc3n2)cc1,nt,i,nt,nt,nt,
COc1cccc(OC)c1C(=O)Nc1ccc2c(c1)N(S(=O)(=O)c1cccs1)CCC2,i,i,nt,nt,nt,
CCOc1ccccc1NC(=O)CCCn1cc([N+](=O)[O-])cn1,i,i,nt,nt,nt,
